Source: PubChem BioAssay AID1224858 (National Center for Advancing Translational Sciences (NCATS), 2016)
Records with an inconclusive call do not appear. Values without a mark were called inactive. The source made the active and inactive calls. The call rests on the fitted dose curve; in most records, active means well fitted inhibition curve with a large enough effect; inconclusive means small, poorly fitted or top-dose-only effect; inactive means no such curve, though single readings can be large or run the other way.

experiment: Confirmation assay for measurement of the activity of small molecule inhibitors on Zika virus induced Caspase-3 activity in human astrocytes; details: ZIKV-induced caspase-3/7 luminescence, 6 h; series mostly up to 46.1 µM; activity, negative = inhibition: at the top concentration
Summary of the method: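 Percent inhibition was derived from Caspase-Glo 3/7 luminescence, scaled between uninfected cells and ZIKV-infected cells. Astrocytes got compound 1 h before 2 FFU/cell ZIKV, then 6 h infection at 37 C.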

SMILES | Potency | activity, negative = inhibition
COc1ccc(C=CC(=O)Nc2ccccc2C(=O)O)cc1OC | 17.3 µM (active) | 
O=C(O)[C@H](CC(=O)N1C[C@@H]2CCCC[C@H]2C1)Cc1ccccc1 |  | 1.15%
CCCS(=O)c1ccc2nc(NC(=O)OC)[nH]c2c1 (stereo not drawn) | 13.8 µM (active) | 
Cc1cccc(/C=C/c2ccccc2)n1 | 10.9 µM (active) | 
CCN1CCC(n2cc(CNc3cc(Cl)c4ncc(C#N)c(Nc5ccc(F)c(Cl)c5)c4c3)nn2)CC1 |  | -8.22%
CC1=C(CO)C(=O)O[C@@H]([C@@H](C)[C@H]2CC[C@H]3[C@@H]4C[C@H]5O[C@]56[C@@H](O)C=CC(=O)[C@]6(C)[C@@H]4CC[C@]23C)C1 |  | -6.03%
CCC(C(=O)O)c1ccc(N2Cc3ccccc3C2=O)cc1 (stereo not drawn) | 6.9 µM (active) | 
CO[C@H]1C(=O)[C@]2(C)[C@@H](OC)C[C@H]3OC[C@@]3(OC(C)=O)[C@H]2[C@H](OC(=O)c2ccccc2)[C@]2(O)C[C@H](OC(=O)[C@H](O)[C@@H](NC(=O)OC(C)(C)C)c3ccccc3)C(C)=C1C2(C)C |  | -4.54%
CC(C)c1ccc2oc3nc(N)c(C(=O)O)cc3c(=O)c2c1 | 1.95 µM (active) | 
NC(N)=NN=C(/C=C/c1ccc([N+](=O)[O-])o1)/C=C/c1ccc([N+](=O)[O-])o1 |  | -25.3%
Oc1cc(O)cc(/C=C/c2ccc(O)c(O)c2)c1 | 6.9 µM (active) | 
Cc1c(NC(=O)c2ccc(C(C)(C)C)cc2)cccc1-c1cn(C)c(=O)c(Nc2ccc(C(=O)N3CCOCC3)cc2)n1 |  | -4.1%
CC(=O)Oc1ccccc1C(=O)Nc1ncc([N+](=O)[O-])s1 | 1.58 µM (active) | 
